In the supplement of paper PMC10849652 one finds log2 fold change data, which are given here for 14 targets.

Of roughly 8,800 targets only a part is listed; those with a hit were picked by preference. About 0.5% of all pairs of compound and target were hits. A number with no mark means an inactive call.

Holding throughout (assay): log2 fold change, soluble protein after heating vs DMSO (PISA); higher = thermal stabilisation; K562 lysate, 10 uM; active = over 0.2 and 3.5 SD of the protein, either way, in both replicates (recomputed)
Compound in assay [1]: Cc1sc2c(c1C)C(c1ccc(Cl)cc1)=N[C@@H](CC(=O)OC(C)(C)C)c1nnc(C)n1-2
The essentials: (§1)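 K562 pellets were dounce-homogenised in PBS pH 7.4 with 1 mM MgCl2, and the crude extract at 1 mg/mL protein was treated with 10 μM compound for 30 min. Aliquots were heated for 3 min across 48°C-58°C, pooled, and brought to 0.5% NP-40 at 4°C; soluble protein was the supernatant after 21,000xg for 90 min. Soluble protein was quantified by TMTpro 16plex LC-MS/MS with channel sums equalised, and reported as log2 fold change in thermal stability against DMSO controls, with values from duplicates.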

Compound in assay [2]: c1ccc([C@@H]2C[C@H]2NC2CCNCC2)cc1
The essentials: as §1

Compound in assay [3]: C1=CC=C(C=C1)[C@H](COC2=CC3=C(C=C2)NC(=O)N3)NC(=O)C4=CC=CN(C4=O)CC5=CC(=C(C=C5)F)F
The essentials:
as §1

Compound in assay [4]: CC1=C(SC2=C1C(=N[C@H](C3=NN=C(N32)C)CC(=O)N)C4=CC=C(C=C4)Cl)C
The essentials: as §1

Compound in assay [5]: CC1=C2C(=CC=C1)N=C(N(C2=O)C3=CC=CC=C3C)CN4C=NC5=C(N=CN=C54)N
A digest of the protocol: as §1

UniProt P28340, sequence (P28340 whole entry, looked up): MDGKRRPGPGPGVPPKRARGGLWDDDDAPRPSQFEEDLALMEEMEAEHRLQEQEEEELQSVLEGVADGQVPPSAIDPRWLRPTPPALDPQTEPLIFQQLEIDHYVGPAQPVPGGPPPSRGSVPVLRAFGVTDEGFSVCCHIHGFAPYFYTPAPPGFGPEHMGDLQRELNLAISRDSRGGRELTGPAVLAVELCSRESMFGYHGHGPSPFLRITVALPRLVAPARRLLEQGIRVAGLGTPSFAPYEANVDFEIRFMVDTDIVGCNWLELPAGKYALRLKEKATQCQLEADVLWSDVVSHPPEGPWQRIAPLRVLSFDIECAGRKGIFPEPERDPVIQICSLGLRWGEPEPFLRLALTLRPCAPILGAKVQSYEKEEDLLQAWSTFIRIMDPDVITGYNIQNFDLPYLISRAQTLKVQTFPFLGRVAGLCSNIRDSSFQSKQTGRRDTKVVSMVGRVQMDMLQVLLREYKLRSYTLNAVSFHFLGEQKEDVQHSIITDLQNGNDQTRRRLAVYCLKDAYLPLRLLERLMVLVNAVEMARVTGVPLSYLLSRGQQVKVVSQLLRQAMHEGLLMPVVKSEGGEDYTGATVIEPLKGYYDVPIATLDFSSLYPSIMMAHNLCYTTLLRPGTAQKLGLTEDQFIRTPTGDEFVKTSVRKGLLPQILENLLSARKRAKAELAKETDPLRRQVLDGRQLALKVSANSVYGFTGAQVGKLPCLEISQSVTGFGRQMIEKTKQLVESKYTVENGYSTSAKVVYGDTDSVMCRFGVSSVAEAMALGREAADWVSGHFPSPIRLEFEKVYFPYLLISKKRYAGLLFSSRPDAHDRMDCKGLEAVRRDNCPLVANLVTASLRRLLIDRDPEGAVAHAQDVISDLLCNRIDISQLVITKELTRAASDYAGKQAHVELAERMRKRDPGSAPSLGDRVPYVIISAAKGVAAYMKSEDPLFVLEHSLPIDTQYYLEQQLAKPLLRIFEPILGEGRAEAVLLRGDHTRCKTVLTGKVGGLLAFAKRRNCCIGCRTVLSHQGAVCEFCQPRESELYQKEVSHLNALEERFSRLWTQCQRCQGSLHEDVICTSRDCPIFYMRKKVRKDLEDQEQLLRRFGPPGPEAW
UniProt Q9BSG0, sequence (Q9BSG0 whole entry, looked up): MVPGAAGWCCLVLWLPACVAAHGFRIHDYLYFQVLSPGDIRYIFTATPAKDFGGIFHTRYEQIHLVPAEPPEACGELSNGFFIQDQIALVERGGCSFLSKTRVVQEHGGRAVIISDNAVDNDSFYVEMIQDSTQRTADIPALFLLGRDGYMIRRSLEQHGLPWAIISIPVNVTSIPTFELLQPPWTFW
UniProt Q8N8N7, sequence (Q8N8N7 whole entry, looked up): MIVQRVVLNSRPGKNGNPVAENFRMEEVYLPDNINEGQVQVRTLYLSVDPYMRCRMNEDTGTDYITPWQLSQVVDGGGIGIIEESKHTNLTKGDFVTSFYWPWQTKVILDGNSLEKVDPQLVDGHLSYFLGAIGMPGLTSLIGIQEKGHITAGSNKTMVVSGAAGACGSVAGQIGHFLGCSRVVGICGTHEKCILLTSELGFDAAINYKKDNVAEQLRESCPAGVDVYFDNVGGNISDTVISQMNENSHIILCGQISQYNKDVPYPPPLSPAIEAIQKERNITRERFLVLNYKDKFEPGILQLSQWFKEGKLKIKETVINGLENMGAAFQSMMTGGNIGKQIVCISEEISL
UniProt P35236, sequence (P35236 whole entry, looked up): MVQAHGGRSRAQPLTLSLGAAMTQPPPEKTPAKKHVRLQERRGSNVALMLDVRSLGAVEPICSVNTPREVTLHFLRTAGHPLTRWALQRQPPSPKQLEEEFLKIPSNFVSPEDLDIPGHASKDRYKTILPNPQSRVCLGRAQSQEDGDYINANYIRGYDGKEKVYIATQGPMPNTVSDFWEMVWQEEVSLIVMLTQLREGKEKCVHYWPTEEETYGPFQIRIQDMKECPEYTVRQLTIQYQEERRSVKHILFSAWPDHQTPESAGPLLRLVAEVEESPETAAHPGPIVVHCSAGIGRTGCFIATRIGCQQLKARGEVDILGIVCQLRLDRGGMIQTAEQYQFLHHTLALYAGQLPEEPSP
UniProt O75569, sequence (O75569 whole entry, looked up): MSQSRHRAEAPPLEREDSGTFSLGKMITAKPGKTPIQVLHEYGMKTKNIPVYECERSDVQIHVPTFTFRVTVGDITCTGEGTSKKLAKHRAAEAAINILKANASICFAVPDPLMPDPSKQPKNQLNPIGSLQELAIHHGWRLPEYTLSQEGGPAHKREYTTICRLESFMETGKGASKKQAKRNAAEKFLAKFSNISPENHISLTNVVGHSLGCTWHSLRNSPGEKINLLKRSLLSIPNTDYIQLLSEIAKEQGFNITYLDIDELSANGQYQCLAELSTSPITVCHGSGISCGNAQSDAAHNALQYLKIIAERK
UniProt Q8N4L2, sequence (Q8N4L2 whole entry, looked up): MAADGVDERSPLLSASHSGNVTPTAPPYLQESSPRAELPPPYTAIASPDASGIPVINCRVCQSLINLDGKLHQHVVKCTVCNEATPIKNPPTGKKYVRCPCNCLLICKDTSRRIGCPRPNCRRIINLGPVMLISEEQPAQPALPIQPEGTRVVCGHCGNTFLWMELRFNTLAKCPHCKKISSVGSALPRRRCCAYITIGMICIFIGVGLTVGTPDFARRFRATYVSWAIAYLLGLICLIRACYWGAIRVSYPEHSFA
UniProt O94906, sequence (O94906 whole entry, looked up): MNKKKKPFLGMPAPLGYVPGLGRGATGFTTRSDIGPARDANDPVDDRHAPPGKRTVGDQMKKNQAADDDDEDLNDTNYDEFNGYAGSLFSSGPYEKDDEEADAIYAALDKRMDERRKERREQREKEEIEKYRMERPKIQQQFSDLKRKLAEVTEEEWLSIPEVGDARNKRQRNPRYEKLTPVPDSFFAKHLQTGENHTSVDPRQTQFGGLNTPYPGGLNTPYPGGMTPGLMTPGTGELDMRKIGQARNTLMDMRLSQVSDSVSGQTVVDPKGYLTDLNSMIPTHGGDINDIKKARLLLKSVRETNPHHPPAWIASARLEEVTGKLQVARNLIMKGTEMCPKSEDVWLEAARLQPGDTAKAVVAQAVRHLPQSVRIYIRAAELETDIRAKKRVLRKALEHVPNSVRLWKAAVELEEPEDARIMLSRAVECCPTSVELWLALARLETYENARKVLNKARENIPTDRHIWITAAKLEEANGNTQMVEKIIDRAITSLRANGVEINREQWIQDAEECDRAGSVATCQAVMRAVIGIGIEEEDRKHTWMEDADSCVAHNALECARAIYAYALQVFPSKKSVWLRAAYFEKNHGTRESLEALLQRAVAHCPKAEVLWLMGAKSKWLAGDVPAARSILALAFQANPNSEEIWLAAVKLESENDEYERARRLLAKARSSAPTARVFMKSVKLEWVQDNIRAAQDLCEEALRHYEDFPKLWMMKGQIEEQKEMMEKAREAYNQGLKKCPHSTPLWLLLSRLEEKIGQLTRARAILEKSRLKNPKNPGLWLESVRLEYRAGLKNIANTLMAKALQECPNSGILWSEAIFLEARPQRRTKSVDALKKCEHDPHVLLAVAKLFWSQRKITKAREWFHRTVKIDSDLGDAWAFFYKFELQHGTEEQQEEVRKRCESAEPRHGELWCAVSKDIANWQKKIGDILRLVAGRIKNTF
UniProt P41247, sequence (P41247 whole entry, looked up): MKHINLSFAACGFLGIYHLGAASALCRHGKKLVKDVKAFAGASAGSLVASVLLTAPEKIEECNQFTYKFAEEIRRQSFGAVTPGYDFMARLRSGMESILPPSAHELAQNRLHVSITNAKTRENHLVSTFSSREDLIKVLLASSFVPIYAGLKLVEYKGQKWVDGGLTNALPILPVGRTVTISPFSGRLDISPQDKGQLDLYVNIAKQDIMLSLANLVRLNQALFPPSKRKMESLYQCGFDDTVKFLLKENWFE
UniProt Q16378, sequence (Q16378 whole entry, looked up): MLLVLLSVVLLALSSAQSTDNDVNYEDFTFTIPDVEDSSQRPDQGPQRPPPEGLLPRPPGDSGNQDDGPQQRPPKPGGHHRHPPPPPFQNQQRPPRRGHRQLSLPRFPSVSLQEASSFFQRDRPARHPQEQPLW
UniProt P60673, sequence (P60673 whole entry, looked up): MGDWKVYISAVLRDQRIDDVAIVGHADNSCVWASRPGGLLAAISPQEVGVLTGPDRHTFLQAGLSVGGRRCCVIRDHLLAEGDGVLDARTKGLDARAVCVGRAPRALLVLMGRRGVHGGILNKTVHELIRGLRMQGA

Turning to NA (UniProt Q4G0T1), the log2 fold change in assay [1] is -0.027; in assay [2], -0.025.

As to PRPF6 (UniProt O94906), the log2 fold change in assay [3] is -0.006; in assay [4], 0.015; in assay [5], -0.012; in assay [1], -0.01; in assay [2], 0.04.

Take PREP (UniProt H0Y5Y0): the log2 fold change in assay [2] is 0.086.

As for PCBP2 (UniProt F8VRH0), the log2 fold change in assay [2] was 0.232.

As to PRKRA (UniProt O75569), the log2 fold change is -0.002 in assay [3]; 0.027 in assay [4]; 0.031 in assay [5]; 0.029 in assay [1]; 0.036 in assay [2].

Turning to PRG4 (UniProt Q92954), the log2 fold change was 0.03 in assay [3], -0.081 in assay [4], -0.059 in assay [1] and -1.18 (active) in assay [2].

In the case of PRADC1 (UniProt Q9BSG0), the log2 fold change in assay [3] is 0.267; in assay [4] it was 0.021; in assay [1] it was -0.029; in assay [2], 0.018.

Regarding POLD1 (UniProt P28340), the log2 fold change in assay [3] was 0.026; in assay [4], 0.003; in assay [5], 0.011; in assay [1], 0.03; in assay [2], 0.042.

Take PNPLA4 (UniProt P41247): the figures for the log2 fold change in assay [5], in assay [1] and in assay [2] were -0.009, 0.201 and -0.019, respectively.

Turning to PRR4 (UniProt Q16378), the log2 fold change in assay [5] is -0.076; in assay [2] it was -0.269.

Consider PTPN7 isoform 3 (UniProt P35236), for which the log2 fold change in assay [3] was -0.028; in assay [4], 0.002; in assay [5], -0.031; in assay [1], 0.015; in assay [2], -0.012.

For the target PTGR2 (UniProt Q8N8N7), the log2 fold change was 0.009 in assay [3]; 0.039 in assay [4]; -0.003 in assay [5]; -0.048 in assay [1]; -0.004 in assay [2].

For PIP4P2 (UniProt Q8N4L2), the log2 fold change in assay [3] is 0.03; in assay [4] it was -0.068; in assay [5], -0.012; in assay [1], 0.012; in assay [2], -0.106.

Take PFN3 (UniProt P60673): the log2 fold change is 0.072 in assay [5] and -0.004 in assay [2].
